# Test results taken from PubChem BioAssay AID485349 (National Center for Advancing Translational Sciences (NCATS), 2010).
# The whole screen tested about 320,000 compounds, of which about 620 (0.19%) were called active. Shown is part of a subset that was picked to be rich in actives. A number with no mark means an inactive call. The call rests on the fitted dose curve; in most records, active means well fitted activation curve with a large enough effect; inconclusive means small, poorly fitted or top-dose-only effect; inactive means no such curve, though single readings can be large or run the other way.
# Assay: qHTS Assay for Identifying a Potential Treatment of Ataxia-Telangiectasia; further: nearly all actives have a fitted effect of over 45% in size; on activation: % of control where 0% means no effect
# Conditions: F2112 A-T fibroblasts, KAP-1 phosphorylation AlphaLISA, neocarzinostatin DNA damage 30 min before lysis; series mostly up to 57.5 µM; activation: at the top concentration
# How it was run: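 ATM-like activity read as KAP-1 phosphorylation via AlphaLISA donor/acceptor antibody pairs after lysis and 6 hr at 25C. Cells were ATM-null patient fibroblasts (F2112, hTERT), dosed 60 min, then exposed to the DSB inducer NCS for 30 min.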
# Potency means the concentration at half of the fitted maximal effect.
Structure (SMILES),activation,Potency
CCN(C(=O)COC(=O)c1c(C)nn(-c2ccccc2)c1Cl)c1c(N)n(Cc2ccccc2)c(=O)[nH]c1=O,-3.48%,–
O=C(Nc1ccccc1)N1CCC(C(=O)N2CCN(Cc3ccccc3)CC2)CC1,-5.34%,–
CCOC(=O)N1CCC(Nc2c(NCCN3CCN(c4cccc(Cl)c4)CC3)c(=O)c2=O)CC1,7.77%,–
O=S(=O)(NCCc1csc(-c2ccccc2)n1)c1cccnc1,-3.45%,–
COc1ccc(-c2nc(CCNC(=O)c3ccc(Br)o3)cs2)cc1,11.6%,–
CCN(CC)P(=O)(Nc1ccc(SC(F)F)cc1)c1ccc(N(C)C)cc1NC(=O)c1ccco1 (stereo not given),1.66%,–
COc1ccc2[nH]c3c(c2c1)CCN1C(=O)C(CC(=O)NCCc2ccccn2)C[C@H](C(=O)N2CCOCC2)[C@@]31C (stereo not given in full),10.7%,–
O=C(NCCC(=O)N1O[C@@H]2C=C[C@H]1C2)OCC1c2ccccc2-c2ccccc21,-1.69% [at 11.5 µM],–
O=C(O)c1[nH]c2ccccc2c1C(c1cccc(O)c1)c1c(C(=O)O)[nH]c2ccccc12,-5.26%,–
O=C(Nc1ccccc1N1CCN(C(=O)c2ccccc2)CC1)c1ccco1,7.67%,–
CC(=O)C1=C(O)C(=O)N(c2ccc(S(N)(=O)=O)cc2)C1c1ccccc1F (stereo not given),-0.685%,–
Fc1ccc(CNCc2ccc(Br)cc2)cc1,17.2%,–
O=C(Nc1cccc2c1N(C(=O)c1ccco1)CCC2)c1ccco1,–,35.5 µM (active)
O=C(NCCc1csc(-c2ccccc2)n1)c1ccccc1F,–,22.4 µM (active)
Cc1ccc(CNC(=O)Cc2cn(C)c3ccccc23)cc1,12.3%,–
CCOC(=O)N1CCC(Nc2c(NCCCN3CCN(CC)CC3)c(=O)c2=O)CC1,0.0532%,–
CC1CCCN(C(=O)c2ccc3c(c2)C(=O)N(CCC2=CCCCC2)C3=O)C1 (stereo not given),-18.6%,–
CC(C)Cc1ccc(S(=O)(=O)N2CCN(C(=O)c3ccco3)CC2)cc1,6.31%,–
C/C=C\C=C\C(=O)N1CC2(CC(c3cccc(NC(=O)/C(C)=C\C)c3)=NO2)C[C@H]1C(N)=O (stereo not given in full),–,25.1 µM (active)
COc1ccc(N(CC(=O)Nc2ccc(C)cc2C)S(=O)(=O)c2ccccc2[N+](=O)[O-])c(OC)c1,2.47% [at 11.5 µM],–
COc1ccc(C(C)NC(=S)NC2CCCCC2)cc1OC (stereo not given),7.74%,–
O=C(OCCN=C1NS(=O)(=O)c2ccccc21)c1cccc([N+](=O)[O-])c1,0.583%,–
O=P(O)(CN1CCCCC1)CN1CCCCC1,6.95%,–

Structure (SMILES),activation,Potency
CCCCCCCCCCCCN1C(=O)CSC1c1cccnc1 (stereo not given),8.52%,–
Cc1ccc(S(=O)(=O)N2CCN(C)CC2)cc1C(=O)NC1CCCCC1,1.7%,–
COCCn1c(C)cc(C(=O)COC(=O)/C=C/c2cccc(OC)c2)c1C,-1.3%,–
O=C1CCCN1C(=O)COc1ccc([N+](=O)[O-])cc1,-6.5%,–
CCOC(=O)N1CCC(Nc2c(NCCCN3CCN(c4ccc(OC)cc4)CC3)c(=O)c2=O)CC1,–,11.2 µM (active)
C/C=C(/C)C(=O)Nc1cccc(C2=NOC3(C2)C[C@@H](C(N)=O)N(C(=O)C2(C)CC2)C3)c1 (stereo not given in full),32.3%,–
COC(=O)c1ccc(C2C(Oc3ccccc3C)C(=O)N2CCc2ccc(OC)c(OC)c2)cc1 (stereo not given),26.3%,–
CCCCNC(=O)C(C)N(CCN(C)C)C(=O)CCCCCN1C(=O)NC(c2ccc(Cl)cc2)C(C(=O)OCc2ccccc2)=C1C (stereo not given),8.98%,–
N=c1ccn(CC(=O)NC(N)=O)c2ccccc12,6.18%,–
CCOC(=O)C1=CN(Cc2ccc(Br)cc2)S(=O)(=O)NC1C (stereo not given),-9.89%,–
Cc1cccc(-n2c(SCC(=O)Nc3cccc(S(=O)(=O)NC4=NCCCCC4)c3)nc3ccccc3c2=O)c1C,5.49%,–
Cc1cccc(CN2CCN(Cc3cnn(-c4ccccc4F)c3)CC2CCO)n1 (stereo not given),11.2%,–
O=C(NCC1CCCO1)c1ccc(S(=O)(=O)Nc2ccc(F)cc2)cc1 (stereo not given),0.226%,–
C[C@@H]1CN([C@@H](C)CO)C(=O)c2cc(NC(=O)C3CC3)ccc2O[C@H]1CN(C)C,8.61%,–
O=C(NCC1CCCO1)/C(=C\c1ccco1)NC(=O)c1ccccc1 (stereo not given),20.5%,–
Cc1ccc(C(=O)N/C(=C\c2ccco2)C(=O)NC2CCS(=O)(=O)C2)cc1 (stereo not given),–,10 µM (active)
CC[C@]12c3[nH]c4ccc(Cl)cc4c3CCN1C(=O)[C@@H](CC(=O)NCCN1CCOCC1)C[C@@H]2C(=O)N1CCN(C(=O)C2CC2)CC1,-2.31%,–
O=S(=O)(NC1CCN(S(=O)(=O)c2ccc3c(c2)OCCO3)CC1)c1c(F)cccc1F,-5%,–
O=C(Nc1ccccc1C(=O)N1CCCCC1)c1ccco1,8.96%,–
CC/C=C/C(=O)N1CC2(CC(c3cccc(NC(=O)CC)c3)=NO2)C[C@H]1C(N)=O (stereo not given in full),0%,–
O=C(NCc1ccco1)/C(=C/c1ccco1)NC(=O)c1ccccc1,-8.8%,–
O=c1o[nH]c(-c2ccccc2)c1N=Nc1c(F)cccc1Cl,-14.2%,–
